According to the supplement of paper PMC6555819:

Tested on: VDR:RXRa (NR concentration 270 nM, RXRa partner concentration 90 nM)
Assay: PBM binding z-score (relative to random genomic background probes); higher = stronger binding; sequences stand for … in GC…GCGATTGACAGCGTAGAATGAAGG
Protocol: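 Protein-binding microarray (Agilent 4x180K custom design, double-stranded 60-nt probes: 5' GC cap, 34-nt variable region, 24-nt constant primer region; full probe sequence given). Purified or IVT nuclear receptor:RXRα heterodimers (3:1 NR:RXRα, mostly 270:90 nM) or homodimers were incubated for 1 h in PBS with 2% milk and no ligand, then detected with Alexa488 antibodies. Fluorescence from o1-orientation probes (~5 replicates averaged) was converted to z-scores against 500 random hg19 background probes. Variable regions are seed direct-repeat (DR0–DR5) sites, all their single-nucleotide variants and half-site ablations.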

Sequence | PBM binding z-score
TCATGTAGGTAAACAGGTGAAAGTCCGTAAGTTA | 0.613
CTTACAGGGTCAGCTAGGCCAGAGTAGGGACGGC | 3.88
GCGACTGGGGCATCAGCAGGTAACCATAACTTAA | -0.245
CCGAGTACGTTATGGGGCATTCAGGCAACGGTGA | 0.216
AGAATGAGGTTATTAAGACCAGGGAATTGCGGTC | 1.69
ATATGTAGGTTACATCCGGGGCATTCAGGCTATG | 1.23
CGTCCAGGGTCATAGGAGGTCAGTGAAGACAGAT | 6.65
TTACCAAGGTGAAAGGTCTTTGATGCACGCCTTG | 0.479
TCTGCTAGGTCAGTTGGTTAGCTAACGAGCTGCC | 0.227
GGAACGAGGGGATTCGAGTTGATAGCATGGCGAT | 0.173
GTACCAAGGTGAGTAGGTCGTTGATGAGTAGGCG | 0.177
TCTATTAGTTGTTTAGGGCAACCGAAACAGCGGA | 0.707
TCTAGTTGGTCTCGGAGGTCACACACGACGGGTA | 3.75
CCTAGCAGGCCAGGGACACTCAAGCATTTCGCTT | -0.417
CCTAGTTGGTAAAGGTCACACACGCTATAGGTAC | 4.9
GTACCAAGGTGAATAGGTCGTTGACGAGTAGGCG | 0.987
CAAACTAGGTCACAGAGGTAAAAGTCCGTGCGTA | 4.96
TCAGACAGGTGAACGTAACTCAGGTACGCAGTCG | 0.682
ACCGAAAGGTCGACGAGGTGAGTATACACCGTTT | 5.14
CCTCGGAGGACAGAAGCTCAGAGCTGTCCGCTTT | -0.941

Sequence | PBM binding z-score
ATCTCTAGGTAAAGATAGCTCAGTGAATGCAAAT | -0.433
CCTATTCGTTGACCATAAGGGCAACCGAAGCTCG | 0.983
CCTATTAGTTGACCATACGGGCAACCGAAGCTCG | 0.598
ACAGACAGGTGAGTGAAGGTTACTCAGCTGGACG | 0.088
ATCTCTAGGCAAAGATAGTTCAGTGAATGCAAAT | -0.11
ACAGACAGGTGAGGGAAGGTAACTCAGCTGGACG | -0.405
AGAACGAGGGCACGCTGAGTTGATAGCGGAGTAG | 2.13
CTAACTAGGTCAGAACAGGACAGTGAAGGATGAT | 0.705
GCAGACAGGTCAAACGCAGGTAACTCAGGGTGGC | 3
CGTCCAAGGTCAATGCTAGGTCAGCGAAAGCATT | 4.93
ATCTCTAGGTCAAGTTCAGTGAAAGATCGATAGA | 3.65
TCTAGCAGGCCAGAGGGTCACTCATGAGGTACGG | 1.4
GCAGACAGGTGAAACGCAGGTAACTCCGGGTGGC | -0.595
GCTAGATGGTCAGTAAAAGGTCACACACCGGTCG | 3.91
AATACAGGGTCTCTAGGCCAGAGTAGGTACGAAT | -0.299
CGTACTAGGTCATCCAGGACAGTGAATACATTGA | 4.32
GCTTGCAGGCCATTTGGGTCACTCAATGACGGGC | 1.08
GCGACTGGGGCATCGGCAGGTTACCATAACTTAA | -0.199
TCAGACAGGGGAAGGTAACTCAGGTACGCAGTCG | 0.795
ATAACGAGGGCAATGAGTTGATAGCACGGGTGGC | 4.89
